The campaign covered roughly 48,000 compounds. About 13,000 (27%) showed an effect of 50% or more. Some of the results follow.
test system: Wolbachia pipientis; assay: Anti-Wolbachia Cell-Based Screen; type: functional; design: scale not given: in the data most compounds retested in dose-response had high values; details: 5 µM

SMILES | Percent Effect [%]
Cc1cc(CCC(=O)N2CC[C@H](O)C2)ccc1Br | 2.583
Cc1cc(CNC(=O)CCCN2CCCCC2)n(C)n1 | -11.62
Cc1csc(CNC(=O)NCC(O)c2cccc(Cl)c2)n1 (stereo unspecified) | -23.66
Cc1ccc(S(=O)(=O)N(C)c2ccsc2C(=O)NCC(C)C)cc1 | 110.5
Cc1cc(C)nc(NC2CC(=O)N(C(C)(C)C)C2)n1 (stereo unspecified) | -13.08
Cn1ccnc1C(=O)N1CCC(Cn2cc(-c3ccsc3)nn2)CC1 | 0.3036
O=C(O)c1cc2n(n1)CCCN(C(=O)CCc1c[nH]c3ccccc13)C2 | -8.48
Cc1nn(C)c(N2CCOCC2)c1CNCC1CCN(C2CC2)C1 (stereo unspecified) | -9.16
CC(=O)N1CCCC1C(=O)NCCOc1cc(C)cc(C)c1 (stereo unspecified) | 2.584
CC(C)n1ccnc1C1CCCN(c2ccccn2)C1 (stereo unspecified) | 3.899
CC1CCCCN1Cc1nc(C2CC2)no1 (stereo unspecified) | 23.82
CCCc1nc(CN2CCCCC2Cn2cncn2)cs1 (stereo unspecified) | 92.11
CCc1nccn1C1CCCN(C(=O)c2cn3cccnc3n2)C1 (stereo unspecified) | -0.7445
COC(=O)c1c(Cl)c(C2CC2)nc2onc(C)c12 | 129
Cc1ccc(CN(C)C(=O)CN2CCCCC2Cn2cncn2)cc1 (stereo unspecified) | -11.49
Cc1cc(CNc2cccc(C(=O)N(C)c3ccccc3)c2)no1 | 2.006
Cc1nnc(CN(C)S(=O)(=O)c2ccc(Br)cc2Cl)n1C | 5.813
Fc1cc(CNc2nncs2)ccc1Cl | -25.14
Cc1ccccc1CCNC(=O)N1CCCC(c2nncn2C)C1 (stereo unspecified) | 7.468
CCCS(=O)(=O)N1CCC2(CC1)CC(N1CCCC1)c1ccccc12.O=C(O)C(F)(F)F (stereo unspecified) | 11.6
COCCc1noc(CN(C)C(=O)C(C)N2CCc3ccccc3C2)n1 (stereo unspecified) | 110.4
CC(C)(CNc1cn[nH]c(=O)c1Cl)c1ccc2c(c1)OCCO2 | 14.36

SMILES | Percent Effect [%]
CCNc1ccnc(NC2CCN(C(=O)c3ccc(C)cc3)CC2)n1 | 10.68
Clc1ccc2oc(C3CCN(Cc4cccnc4)CC3)nc2c1 | -21.47
NC(=O)C1(Cc2ccc(-c3ccccc3)cc2)CCNC1 (stereo unspecified) | 156.4
Cc1cc(N2CCC(O)CC2)nc(C2CCCN2C)n1 (stereo unspecified) | 110.3
CC(C)Nc1nc(N2CCCC2)nc2c1CN(C)CC2 | 109
CCOC(=O)COc1cccc(NC(=O)C2COCCO2)c1 (stereo unspecified) | -0.4507
CC(C)c1nccn1CCCNC(=O)c1ccc(-c2cccnc2)nc1 | 8.791
COc1ccc2[nH]cc(C3CCN(CCC(N)=O)CC3)c2c1 | -13.9
Cl.Cl.O=C(CN1CCN(CC(O)C2CC2)CC1)NCc1ccc(F)cc1 (stereo unspecified) | 3.1
CC(C)Cc1cc(NC(=O)c2ccccc2F)n(C)n1 | 99.33
CCc1cc(CN(C)Cc2nc(-c3ccc(OC)cc3F)oc2C)on1 | -9.467
Cc1cc(F)c2c(c1)CCCN2C(=O)c1cncc(Br)c1 | 14.39
CC(C)OCC(=O)Nc1ccc(Oc2ccc3c(c2)OCO3)nc1 | 77.43
CCCC(=O)NC(C)(C)Cc1ccccc1OC | 8.655
CC(C)N1CC2(CCCN(Cc3noc(C4CCCC4)n3)C2)CCC1=O (stereo unspecified) | 0.7717
Cc1ccc(NC(=O)C2CSCN2C(=O)c2cnccn2)c(C)c1 (stereo unspecified) | -0.3998
CC(C)CNC(=O)c1ccc2nnc(C3CCN(S(C)(=O)=O)C3)n2c1 (stereo unspecified) | -4.952
CNS(=O)(=O)CC1CCCN1c1ccccn1 (stereo unspecified) | -17.04
Cc1cc(C)n(CC2CN(CCC(=O)NC3CCCCC3)CCO2)n1 (stereo unspecified) | 118.1
CSC(C)Cc1c(-c2ccccc2)ncn1CCCNc1cccnc1 (stereo unspecified) | -5.851
c1cn(Cc2nnc(C3CCN(C4CCNCC4)CC3)n2C2CC2)cn1 | -5.551
O=C(O)C(F)(F)F.O=C(O)C(F)(F)F.c1ccc(OCc2n[nH]c3c2CN(CC2CC2)C3)nc1 | 5.634

SMILES | Percent Effect [%]
COCCCNC(=O)N1CCCC(c2nncn2C)C1 (stereo unspecified) | -7.003
CN(C)CCn1c([C@H]2CCCO2)cc2cccnc21 | 104.2
Cc1ccc(CNC(C)c2ccc(N3CCN(C)CC3)c(F)c2)o1.Cl (stereo unspecified) | -9.969
N#Cc1ccnc(N2CCC(NCCN3CCCC3)CC2)c1 | 4.204
CCOc1ccc(CC(=O)N2CCN(c3nccn3CC)CC2)cc1.Cl | 105.4
Cn1cc(CN2CCCC(CCc3ccccc3C(F)(F)F)C2)cn1 (stereo unspecified) | 9.578
Cc1noc2nc(C3CCN(Cc4ccncc4)CC3)cc(C(F)F)c12 | -5.85
CNC(=O)c1cc2c(nc1NCC1CC1)CCNCC2 | 13.18
Cc1ccccc1-c1cc(NC(=O)NC2CC2)n(CCO)n1 | -65.06
CCOc1ccc(Cl)c(C(=O)N2CCN(C(=O)OC)CC2)n1 | 106.5
Cc1cnn(Cc2ccc(NC(=O)N[C@@H]3C=C[C@H](CO)C3)cc2)c1 | -14.53
Cn1ccc(C(=O)NC2CCC23CCN(C(=O)C2CCOCC2)CC3)c1 (stereo unspecified) | -10.05
O=C(NCCn1ccc(-c2ccccn2)n1)c1ccncc1 | -7.154
Cc1nc(CN2CCOCC3(CCN(c4cccnc4)CC3)C2)cs1.O=C(O)C(F)(F)F.O=C(O)C(F)(F)F | 4.008
CN(Cc1nnc(C2CC2)n1C)C1CCN(CCc2cccs2)C1 (stereo unspecified) | 1.002
CN1CCOCC2(CCCN(C(=O)c3cn(C)cn3)C2)C1.O=C(O)C(F)(F)F (stereo unspecified) | -3.228
O=C(C1CC1)N1CC2(CCNCC2)c2cc(F)ccc21.O=C(O)C(F)(F)F | -3.609
COc1ccc(-c2nc(CC(=O)N(C)CCC#N)cs2)cc1OC | -11.11
N#CC1COCCN1C(=O)c1cccc2cc[nH]c12 (stereo unspecified) | 105.1
Cc1cc(C)cc(C(=O)N2CCCC3(CCCC(=O)N3C)C2)c1 (stereo unspecified) | 101
CC(=O)N1CC(c2ncn(C(C)C)n2)c2cc(C(=O)NC(C)C)ccc21 (stereo unspecified) | -2.765
CC(=O)N1CCC(C(=O)N2CCOC(CC3CCCCC3)C2)CC1 (stereo unspecified) | -4.464

SMILES | Percent Effect [%]
Cc1cc(Cn2cc(C#N)c(=O)c3ccccc32)on1 | -11.07
CCc1csc(C2CCCN(C(=O)c3ccc(=O)n(C)n3)C2)n1 (stereo unspecified) | -0.1419
CCC(Sc1ncc(CO)n1C)c1ccccc1 (stereo unspecified) | 5.427
COC1CCCN(Cc2nc(Cc3ccccc3F)no2)C1 (stereo unspecified) | -1.199
CCc1nc(C)c(-c2nccn2CC2CC(=O)N(CC)C2)[nH]1 (stereo unspecified) | -26.8
CCCNc1ncc(CN2C[C@H]3CC[C@@H]2CN(C2CCOCC2)C3)cn1 | 7.731
CN(C)CC1CN(Cc2nnc(-c3ccccc3Cl)o2)CCO1 (stereo unspecified) | 1.962
CO[C@H]1CN(C(=O)c2ccc3oc(C)cc3c2)C[C@@]12CCCO2 | 96.35
COCC1CCCN(C(=O)c2ccccc2NCc2cccnc2)C1 (stereo unspecified) | 97.72
O=S(=O)(NCCSc1nncn1C1CC1)c1ccccc1 | 13.46
COc1ccnc(N2CCN(C(=O)c3cnn(C)c3C3CC3)CC2)n1 | 4.417
CN1CCCN(C(=O)NCCNc2ncccc2C#N)CC1 | -11.99
O=C(O)[C@@H]1CN(C2CCCC2)C[C@H]1C1CC1 | -8.244
O=C(c1ccccn1)N1CCCN(Cc2nnc(C3CC3)o2)CC1 | -3.394
Cc1noc(C)c1CN1CCO[C@H]2CN(Cc3cccc(F)c3)C[C@H]21.O=C(O)C(F)(F)F.O=C(O)C(F)(F)F | 84.77
CNC(=O)c1ccc(CNCc2ccc(SC)c(OC)c2)cc1 | -3.705
Cc1cc(CN2CCCC2c2c(C)nn(C)c2Cl)no1 (stereo unspecified) | 7.779
c1ccc(CN2CCN(Cc3cnc(C4CCCCO4)nc3)CC2)cc1 (stereo unspecified) | 181.4
CCN(Cc1ccncc1)c1cc(C2CCNCC2)nc(C)n1 | 95.16
CN(C)C(=O)C(C)(C)c1ccc2c(c1)OCCO2 | -10.01
COc1ccccc1C1CNC(=O)c2nc(-c3nccn3C)[nH]c2C1 (stereo unspecified) | 6.875
COc1ccccc1OCc1cc(C(=O)N2CCS(=O)(=O)CC2)n[nH]1 | -14.83

SMILES | Percent Effect [%]
Cc1ccc(C(CNCc2cccnc2)N2CCOCC2)s1 (stereo unspecified) | 5.338
CS(=O)(=O)c1ccc(CN2CCCCC2c2cccc(F)c2)cc1 (stereo unspecified) | 5.873
Cc1cc(C)n(CC2CN(CC(=O)NC3CCOCC3)CCO2)n1 (stereo unspecified) | 89.87
CSCCC(C)(O)CNC(=O)Nc1ccccc1C (stereo unspecified) | 6.778
O=C(O)C(F)(F)F.O=S(=O)(c1cccs1)N1Cc2nc(CN3CCCCC3)oc2C1 | 109.1
CCCS(=O)(=O)N1CCC2(CC1)CN(CC1CCOC1)c1ccccc12.O=C(O)C(F)(F)F (stereo unspecified) | 105.4
CCC1(CO)CCCN(C(=O)c2ccc(N3CCN(C)CC3)cc2)C1 (stereo unspecified) | -10.61
Cc1ccccc1CN1C[C@@H]2COC[C@]2(CNC(=O)C2CCC2)C1.O=C(O)C(F)(F)F | 116.7
O=C(CN1CCCC(c2ncc[nH]2)C1)NCCCN1CCCCCC1=O (stereo unspecified) | 11.49
CCNc1cc2c(nn1)CCN(C(=O)c1ccc(-n3cccn3)nc1)C2 | 97.41
Cc1nc(C)n(C2CCCN(C(=O)c3cn4c(C)cccc4n3)C2)n1 (stereo unspecified) | 8.927
Cc1cc(C)n(CC2CN(CC(=O)NC3(C#N)CCCC3)CCO2)n1 (stereo unspecified) | 97.92
c1ccc(-c2nc3c(c(NCc4n[nH]c5c4CCC5)n2)CCNC3)cc1 | -30.21
Cn1nc(CN2CCOCC2)c2c1CN(Cc1ccsc1)C2.O=C(O)C(F)(F)F.O=C(O)C(F)(F)F | 1.369
CCn1ccc(NC(=O)c2cc(C)on2)n1 | 120
Cc1nn(C)cc1C(=O)N1C[C@H]2CC[C@@H]1CN(S(=O)(=O)N(C)C)C2 | 7.621
CC(C)NC(=O)C1CN(Cc2ccsc2)Cc2ccnn2C1.O=C(O)C(F)(F)F.O=C(O)C(F)(F)F (stereo unspecified) | 1.409
CN(C)C(=O)c1cc(-c2cnc(N)nc2)nc2cc(F)ccc12 | 2.349

From ChEMBL document CHEMBL3988442, “University of Dundee, Small-Polar-MMV Screening Library” (2021)
